Most compounds without a hit are left out; they make up all but 1.7% or so of the library.
PLK1 kinase inh = human PLK1 kinase inhibitors, primary screen, biochemical, TR-FRET; Serine/threonine-protein kinase PLK1 (Homo sapiens), P53350; recombinant PLK1 kinase, TR-FRET peptide phosphorylation; inhibition, % at 10 µM; hit rate 0.53% among 97,000; AID 619, 2007;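 active means inhibition of 50% or more in the single-concentration screen; inactive means inhibition below 50%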;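 further: 0% = DMSO max control and 100% = H-89 dihydrochloride min control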
LYP act = LYP phosphatase activators, primary screen, biochemical, DiFMUP fluorescence, 2 µM; hit rate 0.11% among 96,000; Tyrosine-protein phosphatase non-receptor type 22 (Homo sapiens), Q9Y2R2; activation, % at 2 µM; recombinant LYP; 0 = plate median, 100 = signal doubled; AID 697, 2007;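 active means activation at 2 µM above a set limit, the mean plus 5 SD, cut at about 37% in these data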
Target sequence (Q9Y2R2 whole entry, looked up): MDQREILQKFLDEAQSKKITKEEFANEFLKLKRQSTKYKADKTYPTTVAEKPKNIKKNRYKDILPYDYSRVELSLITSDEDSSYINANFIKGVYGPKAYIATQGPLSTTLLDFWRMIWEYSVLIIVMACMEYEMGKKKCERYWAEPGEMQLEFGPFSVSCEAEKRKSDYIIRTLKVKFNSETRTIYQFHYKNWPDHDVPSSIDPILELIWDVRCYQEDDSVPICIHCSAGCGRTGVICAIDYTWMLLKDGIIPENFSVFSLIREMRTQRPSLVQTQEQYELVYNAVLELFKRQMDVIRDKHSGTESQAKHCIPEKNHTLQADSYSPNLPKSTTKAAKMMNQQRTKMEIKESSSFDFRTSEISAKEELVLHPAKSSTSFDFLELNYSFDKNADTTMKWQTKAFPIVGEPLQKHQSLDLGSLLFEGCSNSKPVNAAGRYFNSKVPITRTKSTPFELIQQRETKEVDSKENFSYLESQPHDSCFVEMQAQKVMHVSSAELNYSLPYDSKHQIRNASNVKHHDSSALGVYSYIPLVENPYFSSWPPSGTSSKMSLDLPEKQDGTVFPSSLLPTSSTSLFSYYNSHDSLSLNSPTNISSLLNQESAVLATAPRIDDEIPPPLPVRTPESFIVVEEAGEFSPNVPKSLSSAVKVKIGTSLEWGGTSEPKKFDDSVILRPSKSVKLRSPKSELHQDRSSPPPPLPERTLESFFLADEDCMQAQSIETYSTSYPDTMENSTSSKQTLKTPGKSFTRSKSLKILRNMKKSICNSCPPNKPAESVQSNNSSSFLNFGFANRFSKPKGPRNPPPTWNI
Plk1 PBD FP = Plk1 polo box domain binding inhibitors, primary screen, biochemical, fluorescence polarization | Serine/threonine-protein kinase PLK1 (Homo sapiens), P53350 | Plk1 PBD phosphopeptide binding | inhibition, %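 (tested at about 20 µM)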 | hit rate 0.13% among 97,000; in the data active means inhibition above about 34%, passing the limit was not always enough
PTK2B oligo ant = antagonists of Pyk2 self-association, primary screen, Q293 cells, FERM NanoBiT luminescence, HTS; Protein-tyrosine kinase 2-beta (Homo sapiens), Q14289; stronger effect = lower value; z-score (the deposit names both 25 µM and 10 µM); hit rate 0.83% among 99,000; AID 1347419, 2020;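 active means Z-score of -3 or lower, scaled per plate to the spread of control and sample wells; inactive means z-score above -3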;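 further: negative z-score means lost luminescence so less FERM oligomerization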
LYP inh 2 = PTPN22 phosphatase inhibitors, primary screen, biochemical, DiFMUP fluorescence, 2 µM | hit rate 0.21% among 96,000 | recombinant LYP catalytic domain | Tyrosine-protein phosphatase non-receptor type 22 (Homo sapiens), Q9Y2R2 | inhibition, % at 2 µM;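 active means inhibition at 2 µM at or above a set limit, the screen mean plus 3 SD, cut at about 24% in these data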;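 further: 0% = DMSO with enzyme and 100% = enzyme fully blocked by orthovanadate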
PLK1 confirm = PLK1 kinase activity inhibitors, confirmation, biochemical, TR-FRET, duplicate runs; hit rate 20% among 210; inhibition, % at 10 µM; shares compounds with PLK1 kinase inh; recombinant PLK1 kinase, TR-FRET peptide phosphorylation; AID 744, 2007;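 active means inhibition at or above 50% in each of two repeat confirmation tests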;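 further: 0% = DMSO max control and 100% = H-89 kinase-blocked min control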
Plk1 interf = compound interference with Plk1 assay readout, artefact control for Plk1 kinase inhibitor project, biochemical, TR-FRET, compound added post-reaction; 210 tested, under 10 active; shares compounds with PLK1 kinase inh; AID 756, 2007; inhibition (interference), % at 10 µM;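 active means both duplicate runs show 50% or greater inhibition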;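 further: 0% = DMSO max control and 100% = H-89 min control inhibited reaction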
Redox H2O2 DR = redox cycling hydrogen peroxide generation, dose response, artefact control for Plk1 PBD inhibitor project, biochemical; redox cycling H2O2 generation, DTT, counter-screen; EC50, µM; 120 tested, under 10 active; shares compounds with Plk1 PBD FP; call rule not given here
* marks the source's active call; other numbers are inactive results; / = no result given.

SMILES	PLK1 kinase inh	LYP act	Plk1 PBD FP	PTK2B oligo ant	LYP inh 2	PLK1 confirm	Plk1 interf	others
Cc1nnc(NC(=O)c2ccc(S(=O)(=O)N3CCCCCC3)cc2)o1	-9.0	-7.7	-23.5	-0.54	5.8	/	/
Cc1cccc(-n2c(CCn3nc(C)c([N+](=O)[O-])c3C)n[nH]c2=S)c1	-7.3	-13.2	46.3*	0.06	15.6	/	/	Redox H2O2 DR=>50
CCCNc1nc(NCC)nc(OC)n1	-5.8	6.2	-16.7	0.59	-4.8	/	/
CCCN1C(=O)/C(=C/c2c(NCCCOC(C)C)nc3c(C)cccn3c2=O)SC1=S	-36.4	-12.5	-56.8	-0.5	10.2	/	/
C=CCn1c(SCC(=O)NC2CCCCC2)nnc1-c1sc(N)nc1C	-2.9	5.6	4.5	-0.45	-3.5	/	/
Cc1ccc(NC(=O)CSc2nc3nc(C)cc(C)c3c(=O)[nH]2)cc1	73.0*	7.1	-24.3	-0.09	-7.8	6.9	-53.6
Cc1nn(Cc2ccccc2Cl)c2sc(C(=O)NCCCn3ccnc3)cc12	-10.0	4.9	-27.6	-0.78	-4.5	/	/
CC(C)n1cnc2cc(NCc3ccccn3)ccc21	-5.3	4.4	-13.3	-0.73	-1.3	/	/
CC(=O)N(/N=C1\Sc2ccccc2C1=O)c1ccccc1	-5.5	-4.7	101.1*	-1.56	9.8	/	/	Redox H2O2 DR=>50
Cc1cc(C)n2nc[n+](C)c2n1	-6.9	-4.3	15.5	-0.13	-3.1	/	/
CC(=O)N(/N=C1\Sc2ccccc2C1=O)c1ccccc1C	-15.1	6.4	124.8*	-2.22	-4.6	/	/	Redox H2O2 DR=>50
CN=c1scc(C)n1/N=C/c1ccc(O)c(O)c1O	81.5*	-8.6	22.1	-0.7	10.8	85.5*	69.9*
Cc1ccccc1-n1nc(C)c2cc(C(=O)NCc3cccnc3)sc21	3.2	-3.9	-37.5	-1.86	1.5	/	/
CC(C)C(CCNC(=O)CN1C(=O)c2ccccc2C1=O)c1ccco1 (stereo not given)	-4.1	-4.2	-14.5	0.22	7.6	/	/
COC(=O)CSc1nc2ccc(C)cc2[nH]1	-1.1	15.0	-9.0	0.2	-13.0	/	/
OCc1nc2ccccc2n1CCCOc1ccc(Br)cc1	-2.2	-11.3	23.3	0.11	9.8	/	/
CCCN1C2=C(C(=O)CCC2)C(c2ccc(F)cc2)C2=C1c1ccccc1C2=O (stereo not given)	-6.1	4.0	-11.2	/	-2.4	/	/
O=C(NCc1ccccn1)c1cn(CCc2ccccc2)nn1	-21.4	2.9	7.8	1.27	-4.7	/	/
C=CCOCC(O)CS(=O)(=O)Cc1ccc(Cl)cc1 (stereo not given)	-2.1	2.1	-8.7	0.32	-2.1	/	/
O=C(Cn1nc(Cc2cccnc2)c2ccccc2c1=O)NCc1ccc2c(c1)OCO2	72.3*	/	6.3	/	/	21.1	-49.2
COc1ccccc1Nc1ncnc2nc[nH]c12	83.8*	0.0	-2.3	-0.32	-2.5	79.2*	-49.9
COc1ccc(N2Nc3n[nH]c(N)c3N2)cc1	79.5*	-5.9	12.5	-0.27	6.3	73.7*	-51.3
Cc1ccccc1NS(=O)(=O)c1cc(C(=O)NCc2ccco2)ccc1C	-2.7	-7.7	38.1*	-0.57	6.4	/	/	Redox H2O2 DR=>50
O=C(Nc1ccccc1)Nc1nccs1	93.0*	-3.4	0.1	-0.24	6.2	5.8	-52.9
CCN(CC)S(=O)(=O)c1ccc(N=Nc2c(C)[nH]n(C(N)=S)c2=O)cc1	-10.5	-3.9	-14.8	-1.15	3.5	/	/
SMILES	PLK1 kinase inh	LYP act	Plk1 PBD FP	PTK2B oligo ant	LYP inh 2	PLK1 confirm	Plk1 interf	others
Cc1ccc(C)c(NS(=O)(=O)c2cc(C(=O)Nc3ccccc3-c3ccccc3)ccc2Cl)c1	-6.2	-1.5	-11.0	-0.88	6.4	/	/
NC1(N)OC(CN2C(=O)c3ccccc3C2=O)CS1 (stereo not given)	116.4*	0.6	16.5	0.67	-3.3	-10.4	-58.2
COc1cccc(C2CC(c3ccc(Cl)cc3Cl)n3nc(N)nc3N2)c1 (stereo not given)	75.5*	/	-28.2	/	/	-5.6	-51.5
N#CCC(=O)Nc1sc2c(c1C(N)=O)CCCC2	70.2*	/	-19.0	/	/	-3.8	-53.7
CC12CN3CC(C)(CN(C1)C3c1ccc(Cl)cc1Cl)C2O (stereo not given)	-5.4	2.1	10.8	0.26	0.3	/	/
CCN1C(=O)C(O)(CC(=O)c2ccc3c(c2)OCCO3)c2ccccc21 (stereo not given)	71.7*	/	16.6	/	/	-10.7	-55.2
Brc1ccc(Oc2nnnn2-c2ccccc2)cc1	74.5*	/	4.9	/	/	-8.6	-45.4
Cc1ccccc1NC(=O)c1ccc(S(=O)(=O)N(C)C)cc1	72.3*	/	-1.9	/	/	-11.8	-58.9
Cc1cc(C)n(-c2nnc3n2N=C(c2ccccc2)CS3)n1	-4.2	1.6	46.0*	-0.15	-4.6	/	/	Redox H2O2 DR=>50
Cc1ccc2cc(C(c3nnnn3C3CCCC3)N3CCN(c4ccccc4)CC3)c(=O)[nH]c2c1 (stereo not given)	-4.6	-12.6	60.7*	1.9	11.6	/	/	Redox H2O2 DR=>50
O=C(CSc1nc2ncc(Br)cc2[nH]1)Nc1ccc2c(c1)OCO2	70.3*	-3.0	12.0	-0.35	1.2	23.1	-49.2
CCOc1ccc(C2OC(=O)Cc3cc(OC)c(OC)cc32)cc1 (stereo not given)	-6.7	2.6	-31.4	-1.05	0.1	/	/
COc1cccc(NC(=O)CN2C(=O)COc3ccc(Cl)cc32)c1	76.3*	/	15.4	/	/	-0.2	-47.9
CC1(C)CC(=O)c2sc(NC(=O)C3CC3)nc2C1	75.0*	/	5.8	/	/	-2.7	-52.4
Cc1nc2ccccc2nc1N1CCC(C)CC1	-10.4	14.9	-10.5	0.59	-15.8	/	/
O=C(CN1C(=O)c2ccccc2C1=O)N1CCN(c2nnc(-c3ccccc3)c3ccccc23)CC1	-13.2	-8.7	47.3*	0.53	8.3	/	/	Redox H2O2 DR=>50
Cn1c(SCc2ccccc2)nnc1-c1c[nH]c2ccccc12	-18.3	-9.8	-10.2	/	9.0	/	/
Cc1cccc(C(=O)NNC(=O)c2cc3cc4ccccc4nc3s2)c1	-9.3	-1.2	24.6	0.47	4.0	/	/
COc1ccc(S(=O)(=O)N(Cc2ccccc2)Cc2nc3ccccc3c(=O)[nH]2)cc1	-10.4	4.1	20.1	-2.55	-6.2	/	/
COc1cccc(-c2nnc(SCC(=O)Nc3ccc(S(N)(=O)=O)cc3)n2C)c1	110.0*	-10.3	-30.0	-0.78	8.2	-7.9	-53.7
Cc1cc(OCC(=O)N2CCCC2)cc(C)c1Cl	-10.7	-1.0	-9.6	0.4	0.5	/	/
O=C(CCC(=O)c1ccc(Cl)cc1)OCC(=O)c1ccccc1	125.8*	11.3	-15.4	1.01	-6.1	-2.3	-53.4

Compound activity deposited in PubChem by several laboratories.
